Among the data in PubChem BioAssay are composite z-score and z-score values, retold here.

Activity calls are given as the source filed them.

Experiment [1] can be described thus: binders of probe aFSTL3 on microarray, primary screen, stem cell growth factor project, biochemical, small-molecule microarray, fluorescence 635/667 (AID 1064).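 Note: measures binding of the biotinylated anti-FSTL3 antibody to printed compounds.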 The following applies: higher = more signal.
Experiment [2] can be described thus: binders from COS7 lysate, DM2A8 probe, primary screen, torsin A project, cell lysate, small-molecule microarray, fluorescence 635/667 (AID 1065). The following applies: higher = more signal, COS7 lysate expressing mutant human TOR1A.
Experiment [3] is described as follows: binders of probe aFGF2 on microarray, primary screen, stem cell growth factor project, biochemical, small-molecule microarray, fluorescence 635/667 (AID 1067).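 Note: measures binding of biotinylated aFGF2 protein to printed compounds on slides; z-score merges feature fluorescence and signal-to-noise across triplicate slides.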 To be noted: higher = more signal.
A short description of experiment [4]: binders of probe aFGF10 on microarray, primary screen, stem cell growth factor project, biochemical, small-molecule microarray, fluorescence 635/667 (AID 1071).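 Note: score merges 667 nm spot intensity and signal to noise from triplicate slides.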 The following applies: higher = more signal.
Experiment [5] has as its target Neurogenic locus notch homolog protein 2 (Homo sapiens) (UniProt Q04721). Nature of the experiment: Notch2 binders on small-molecule microarrays, primary screen, biochemical, small-molecule microarray, 635 nm fluorescence, stem cell growth factors (AID 1073). The following applies: Notch2 binding, higher = more signal.
In experiment [6] the target is Pro-neuregulin-1, membrane-bound isoform (Homo sapiens) (UniProt Q02297). Nature of the experiment: NRG1 binders on small-molecule microarrays, primary screen, psychiatric disease protein project, biochemical, small-molecule microarray, fluorescence 635/667 (AID 1075).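 Note: score combines 667 nm spot fluorescence with signal to noise.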 The following applies: NRG1 binding, 635 nm fluorescence, higher = more signal.
Sequence of Pro-neuregulin-1, membrane-bound isoform (Homo sapiens) (Q02297 whole entry, looked up, the tested form may be a part, canonical isoform): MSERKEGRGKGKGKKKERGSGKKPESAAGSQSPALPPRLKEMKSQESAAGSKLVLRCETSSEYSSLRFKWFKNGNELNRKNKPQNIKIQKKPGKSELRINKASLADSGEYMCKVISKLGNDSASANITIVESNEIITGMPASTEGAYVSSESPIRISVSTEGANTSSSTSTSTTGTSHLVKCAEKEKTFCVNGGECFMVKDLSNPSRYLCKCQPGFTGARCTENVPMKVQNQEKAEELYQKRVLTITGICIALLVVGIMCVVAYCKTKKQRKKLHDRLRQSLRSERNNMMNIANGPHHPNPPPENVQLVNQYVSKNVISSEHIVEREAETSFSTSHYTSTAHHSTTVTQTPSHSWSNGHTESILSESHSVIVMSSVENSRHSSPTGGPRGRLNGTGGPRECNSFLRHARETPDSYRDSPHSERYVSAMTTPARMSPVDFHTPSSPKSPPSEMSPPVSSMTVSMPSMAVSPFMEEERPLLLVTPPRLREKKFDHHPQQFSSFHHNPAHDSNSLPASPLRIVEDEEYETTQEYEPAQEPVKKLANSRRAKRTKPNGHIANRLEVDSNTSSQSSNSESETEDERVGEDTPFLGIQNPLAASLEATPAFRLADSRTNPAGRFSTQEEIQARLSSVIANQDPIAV
Experiment [7] concerns Neuregulin-1 EGF-like domain. The experiment is described as follows: binders of neuregulin-1 EGF-like domain, primary screen, biochemical, small-molecule microarray, 635 nm fluorescence (AID 1081).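 Note: binding of the protein to compounds printed on small-molecule microarray slides.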 To be noted: small-molecule microarray binding, higher = more signal.
Experiment [8] is described as follows: FRG1 promoter luciferase signal modulators, primary screen, FRG1 inhibition for FSHD, cell-based, C2C12 myotubes, firefly/Renilla luciferase, luminescence (AID 1084). The following applies: higher = more signal, called active from +8 up or from −8 down.
Experiment [9] can be described thus: binders of probe aFST on microarray, primary screen, stem cell growth factor project, biochemical, small-molecule microarray, fluorescence 635/667 (AID 1086).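 Note: score merges 667 nm fluorescence with signal-to-noise of each printed compound spot.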 The following applies: higher = more signal.
Experiment [10] is described as follows: binders of probe aHhip on microarray, primary screen, stem cell growth factor project, biochemical, small-molecule microarray, fluorescence 635/667 (AID 1087).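 Note: score merges spot fluorescence at 667nm with spot signal to noise ratio.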 The following applies: higher = more signal.
Experiment [11] relates to PRMT1 (protein arginine N-methyltransferase 1). Nature of the experiment: PRMT1 binders on small-molecule microarrays, primary screen, biochemical, small-molecule microarray, 635 nm fluorescence (AID 1088).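 Note: binding of Prmt1 protein to compounds spotted on small-molecule microarray slides.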 To be noted: small-molecule microarray binding, higher = more signal.
Experiment [12] can be described thus: yeast growth modulation, basal conditions, primary screen, YJM789 clinical isolate, OD600, 24 h (AID 1089).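 Note: growth of clinical yeast isolate S. cerevisiae YJM 789 seeded 1000 cells per well; test concentration not given here.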 The following applies: S. cerevisiae YJM789 growth, higher = more signal, called active from +8 up or from −8 down.
The nature of experiment [13]: fission yeast growth modulation, primary screen, strain 972, OD600, 24 h, no modulator (AID 1090).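 Note: basal condition with compound alone and no growth modifier present; test concentration not given here.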 The following applies: S. pombe 972 growth, higher = more signal, called active from +8 up or from −8 down.
A short description of experiment [14]: S. cerevisiae growth modulation with rapamycin, primary screen, strain BY4716, OD600, 96 h (AID 1091). Note: test concentration not given here. To be noted: higher = more signal, called active from +8 up or from −8 down.
Experiment [15] has as its target Torsin-1A-interacting protein 2 (Homo sapiens) (UniProt Q8NFQ8). Nature of the experiment: LULL1 binders on small-molecule microarray, primary screen, cell lysate, human LULL1 lysate, 635/667 nm fluorescence (AID 1092).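 Note: probe is lysate of COS7 cells overexpressing human LULL1; score merges per-feature 667 nm fluorescence with signal-to-noise.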 To be noted: hLULL1 lysate binding, 635 nm fluorescence, higher = more signal.
A short description of experiment [16]: E. coli growth modulation, two-sided OD650, primary screen, E. coli filamentation project, strain DRC41, 24 h (AID 1093).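 Note: MC1000 strain lacking acrAB efflux and sulA so SOS filamentation is blocked; test concentration not given here.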 The following applies: OD650, 24 h, higher = more signal, called active from +8 up or from −8 down.
Experiment [17] in a line: small-molecule microarray binders of probe aLefty2, primary screen, biochemical, biotinylated probe, 635/667 nm fluorescence (AID 1094).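 Note: score merges spot fluorescence near 667 nm with spot signal-to-noise ratio.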 The following applies: higher = more signal.
The test system of experiment [18] is Noggin (protein binding on small-molecule microarray). The experiment is described as follows: Noggin binders on small-molecule microarray, primary screen, biochemical, 635/667 nm fluorescence (AID 1095).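 Note: score merges 667 nm feature fluorescence with signal to noise over triplicate slides.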 The following applies: 635 nm fluorescence, higher = more signal.
In experiment [19] the target is Neurogenic locus notch homolog protein 3 (Homo sapiens) (UniProt Q9UM47). Nature of the experiment: NOTCH3 binders on small-molecule microarray, primary screen, biochemical, 635/667 nm fluorescence (AID 1096). To be noted: NOTCH3 binding, 635 nm fluorescence, higher = more signal.
Sequence of Neurogenic locus notch homolog protein 3 (Homo sapiens) (Q9UM47 whole entry, looked up): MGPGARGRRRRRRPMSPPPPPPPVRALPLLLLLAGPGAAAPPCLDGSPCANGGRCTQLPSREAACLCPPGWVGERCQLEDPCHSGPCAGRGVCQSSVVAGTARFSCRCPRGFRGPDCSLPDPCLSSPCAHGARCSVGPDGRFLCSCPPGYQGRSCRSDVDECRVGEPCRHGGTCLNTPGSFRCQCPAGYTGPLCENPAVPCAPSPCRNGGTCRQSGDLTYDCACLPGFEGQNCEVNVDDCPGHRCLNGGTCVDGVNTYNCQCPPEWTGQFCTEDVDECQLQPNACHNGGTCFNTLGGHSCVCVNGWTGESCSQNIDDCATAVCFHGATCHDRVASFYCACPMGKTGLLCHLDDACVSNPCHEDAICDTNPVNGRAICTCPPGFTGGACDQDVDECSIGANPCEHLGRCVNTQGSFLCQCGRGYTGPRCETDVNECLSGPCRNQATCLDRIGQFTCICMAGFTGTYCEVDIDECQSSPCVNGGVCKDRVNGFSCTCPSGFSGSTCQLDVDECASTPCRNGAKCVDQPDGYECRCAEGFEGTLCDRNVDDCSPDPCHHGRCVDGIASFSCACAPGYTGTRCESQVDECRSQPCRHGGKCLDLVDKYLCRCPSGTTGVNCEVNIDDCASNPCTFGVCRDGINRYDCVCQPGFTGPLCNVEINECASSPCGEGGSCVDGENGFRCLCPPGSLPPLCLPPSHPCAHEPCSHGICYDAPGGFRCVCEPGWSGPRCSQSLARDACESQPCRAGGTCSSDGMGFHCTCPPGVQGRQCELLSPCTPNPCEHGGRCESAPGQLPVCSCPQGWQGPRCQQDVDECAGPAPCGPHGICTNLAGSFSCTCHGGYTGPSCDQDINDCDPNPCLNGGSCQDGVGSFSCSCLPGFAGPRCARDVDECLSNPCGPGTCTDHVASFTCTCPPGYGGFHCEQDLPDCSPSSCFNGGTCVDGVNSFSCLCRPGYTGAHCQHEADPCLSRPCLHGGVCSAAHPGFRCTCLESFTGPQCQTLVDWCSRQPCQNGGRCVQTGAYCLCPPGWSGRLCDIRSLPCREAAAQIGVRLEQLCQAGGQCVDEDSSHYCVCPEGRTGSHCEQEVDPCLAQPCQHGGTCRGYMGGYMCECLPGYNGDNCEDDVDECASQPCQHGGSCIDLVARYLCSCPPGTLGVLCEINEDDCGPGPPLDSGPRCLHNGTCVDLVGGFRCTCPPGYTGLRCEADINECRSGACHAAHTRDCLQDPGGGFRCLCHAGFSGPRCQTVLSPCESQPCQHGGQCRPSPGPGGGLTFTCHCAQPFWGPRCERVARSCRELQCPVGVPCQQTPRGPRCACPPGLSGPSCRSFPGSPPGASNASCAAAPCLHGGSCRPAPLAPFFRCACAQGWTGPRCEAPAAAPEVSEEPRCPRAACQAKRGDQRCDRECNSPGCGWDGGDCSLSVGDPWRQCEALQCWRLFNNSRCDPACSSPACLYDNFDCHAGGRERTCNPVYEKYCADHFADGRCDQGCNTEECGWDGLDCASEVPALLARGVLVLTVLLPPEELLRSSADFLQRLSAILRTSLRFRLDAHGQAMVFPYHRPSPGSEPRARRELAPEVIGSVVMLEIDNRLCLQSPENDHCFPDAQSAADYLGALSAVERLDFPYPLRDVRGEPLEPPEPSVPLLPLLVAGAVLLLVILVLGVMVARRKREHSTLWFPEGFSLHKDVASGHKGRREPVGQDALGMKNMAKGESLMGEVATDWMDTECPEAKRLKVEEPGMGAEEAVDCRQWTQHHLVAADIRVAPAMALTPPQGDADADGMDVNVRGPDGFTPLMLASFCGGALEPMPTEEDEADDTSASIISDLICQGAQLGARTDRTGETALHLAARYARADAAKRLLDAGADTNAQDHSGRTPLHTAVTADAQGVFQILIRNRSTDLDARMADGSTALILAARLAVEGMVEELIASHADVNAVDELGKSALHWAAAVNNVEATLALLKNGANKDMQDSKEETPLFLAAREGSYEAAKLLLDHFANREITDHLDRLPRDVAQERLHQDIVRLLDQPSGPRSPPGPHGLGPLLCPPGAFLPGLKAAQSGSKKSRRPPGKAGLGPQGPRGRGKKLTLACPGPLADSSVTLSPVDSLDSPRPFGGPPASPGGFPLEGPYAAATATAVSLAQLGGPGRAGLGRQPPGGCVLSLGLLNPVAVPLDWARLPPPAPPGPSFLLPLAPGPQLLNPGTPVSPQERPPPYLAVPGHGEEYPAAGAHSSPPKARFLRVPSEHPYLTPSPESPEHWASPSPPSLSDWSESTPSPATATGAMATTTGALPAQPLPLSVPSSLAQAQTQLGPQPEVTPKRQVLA
The nature of experiment [20]: small-molecule microarray binders of probe aEGFR, primary screen, biochemical, biotinylated probe, 635/667 nm fluorescence (AID 1097).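 Note: probe is a biotinylated anti-EGFR antibody binding compounds printed on slides; score combines fluorescence near 667 nm and signal to noise of each spot.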 To be noted: higher = more signal.

Sequence of Torsin-1A-interacting protein 2 (Homo sapiens) (Q8NFQ8 whole entry, looked up): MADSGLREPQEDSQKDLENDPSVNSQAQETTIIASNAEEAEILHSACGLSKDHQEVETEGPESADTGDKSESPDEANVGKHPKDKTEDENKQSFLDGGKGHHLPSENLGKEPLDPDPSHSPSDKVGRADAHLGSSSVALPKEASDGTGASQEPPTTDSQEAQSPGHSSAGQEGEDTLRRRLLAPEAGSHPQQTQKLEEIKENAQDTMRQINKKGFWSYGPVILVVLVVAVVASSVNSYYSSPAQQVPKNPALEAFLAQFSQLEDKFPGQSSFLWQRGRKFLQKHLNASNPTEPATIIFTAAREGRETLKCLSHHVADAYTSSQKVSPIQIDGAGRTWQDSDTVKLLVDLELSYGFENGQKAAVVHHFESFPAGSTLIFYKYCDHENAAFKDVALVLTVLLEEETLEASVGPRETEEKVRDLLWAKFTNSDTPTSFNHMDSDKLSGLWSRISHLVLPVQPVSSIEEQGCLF

With `CCCNC(=O)[C@@]1(C)c2ccccc2C(=O)N(Cc2cc(F)cc(C(F)(F)F)c2)[C@H]1c1ccc(CO)cc1`, the composite z-score in [1] is 0.343; in experiment [2], 1.04; in [3], -0.0901; in experiment [4], -0.104; in experiment [5], -0.639; in experiment [6], 0.27. In addition, the composite z-score in experiment [7] is 0.146; in experiment [9] it was -0.282; in experiment [10], -0.181; in experiment [11] it was 0.136; in experiment [15], 2.08; in experiment [17] it was -0.174. The composite z-score is 0.0391 in [18], -0.131 in experiment [19] and -0.194 in experiment [20]. For the same molecule, the z-score in experiment [8] was -0.92 (inactive); in experiment [12] it was -1.34 (inactive); in experiment [13], -0.974 (inactive); in experiment [14], -1.24 (inactive); in [16], 0.423 (inactive).
Take `CC(C)N1C(=O)c2ccccc2[C@](C)(C(=O)NC2CC2)[C@@H]1c1ccc(CO)cc1`: the composite z-score in [1] was -0.181; in experiment [2], 0.007; in [3], -0.129; in experiment [4], -0.0282; in experiment [5] it was 0.38; in [6], 0.602. The composite z-score in experiment [7] was 1.21; in experiment [9], 0.048; in experiment [10], 0.0246; in experiment [11], 1.49; in experiment [15] it was 2.66; in experiment [17], -0.14. Besides, the composite z-score was 0.614 in experiment [18], 0.764 in [19] and -0.081 in experiment [20]. The z-score was -0.0117 (inactive) in [8]; -0.0975 (inactive) in experiment [12]; 0.193 (inactive) in experiment [13]; -0.699 (inactive) in experiment [14]; 0.738 (inactive) in [16].
In the case of `CN1C(=O)C2C=CC(C(O)C(C)(C)C)N(Nc3ccccc3)C2C1=O` (stereo not given), the composite z-score was 0.207 in [1]; -0.565 in [2]; -0.14 in experiment [3]; -0.181 in experiment [4]; 0.0262 in experiment [5]; 1.4 in experiment [6]. The composite z-score in experiment [7] is 0.291; in experiment [9] it was 0.0082; in [10], -0.173; in [11], -0.316; in experiment [15] it was 3.16; in experiment [17] it was -0.266. Further, the results for the composite z-score in experiment [18], in [19] and in [20] were -0.611, -0.784 and -0.19, respectively. In addition, the z-score in experiment [8] is -0.269 (inactive); in experiment [12] it was 0.392 (inactive); in experiment [13], 1 (inactive); in [14] it was 0.949 (inactive); in experiment [16] it was -0.971 (inactive).
With `[N-]=[N+]=Nc1ccccc1C[C@]1(C(=O)N2CCCCC2)N=C(c2ccc(OCCCO)cc2)O[C@H]1c1ccccc1N=[N+]=[N-]`, the composite z-score in experiment [1] was 0.368; in experiment [2] it was -0.155; in experiment [3] it was 0.14; in [4], 0.771; in [5], 1.53; in experiment [6], 1.71. The composite z-score in [7] is 1.01; in experiment [9] it was 0.991; in experiment [10] it was -0.305; in experiment [11], 1.56; in experiment [15] it was 3.48; in experiment [17] it was 0.512. Also, the composite z-score stood at 0.471 in experiment [18], 1.05 in experiment [19] and 0.277 in experiment [20]. Further, the z-score is -1.68 (inactive) in experiment [8]; 0.0343 (inactive) in experiment [12]; -10.4 (active) in experiment [13]; 1.51 (inactive) in experiment [14]; -0.204 (inactive) in [16].
For `C=C(C)[C@@H]1CC=C(C(O)C2C=CC3C(=O)N(Cc4ccccc4)C(=O)C3N2n2cnnc2)CC1` (stereo not given in full), the composite z-score in experiment [1] is 0.29; in experiment [2], 0.271; in [3], -0.0877; in experiment [4], -0.215; in experiment [5] it was -0.274; in [6], 0.485. The composite z-score in [7] was 0.703; in experiment [9], 0.325; in experiment [10] it was 0.208; in [11], -0.0461; in experiment [15], 1.3; in experiment [17], 0.0864. Further, the composite z-score in experiment [18] is -0.305; in experiment [19] it was -0.191; in experiment [20] it was -0.161. The z-score is 0.225 (inactive) in [8]; -0.542 (inactive) in [12]; 0.312 (inactive) in [13]; 0.112 (inactive) in experiment [14]; -0.0792 (inactive) in experiment [16].
